Results reported in PubChem BioAssay AID1529 (NMMLSC, 2009).
The campaign covered roughly 290,000 compounds. About 4,200 (1.4%) were called active. The full list was thinned out, with actives kept by preference. Values without a mark were called inactive.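 Rule for the calls: active = binding response more than 3 SD above or below the average of its plate-row segment, actives on both sides; inconclusive = wells at one plate position flagged as instrument error; inactive = the rest.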

These molecules were tested against Mitogen-activated protein kinase kinase kinase 3 (Homo sapiens) (UniProt Q99759) (assay: compounds raising or lowering MEK5 association with MEKK3 PB1 – biochemical, wildtype MEKK3, multiplex bead flow cytometry, Alexa488-MEK5, primary screen (AID 1529;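 note: Alexa488 bead fluorescence after subtracting the streptavidin-only scavenger bead signal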)). Conditions: bead-based flow cytometry, Alexa488-MEK5 binding to MEKK3; at 10 µM; actives lie on both sides; 0 = blocked by unlabeled MEK5, 100 = vehicle.
Sequence of Mitogen-activated protein kinase kinase kinase 3 (Homo sapiens) (Q99759 whole entry, looked up): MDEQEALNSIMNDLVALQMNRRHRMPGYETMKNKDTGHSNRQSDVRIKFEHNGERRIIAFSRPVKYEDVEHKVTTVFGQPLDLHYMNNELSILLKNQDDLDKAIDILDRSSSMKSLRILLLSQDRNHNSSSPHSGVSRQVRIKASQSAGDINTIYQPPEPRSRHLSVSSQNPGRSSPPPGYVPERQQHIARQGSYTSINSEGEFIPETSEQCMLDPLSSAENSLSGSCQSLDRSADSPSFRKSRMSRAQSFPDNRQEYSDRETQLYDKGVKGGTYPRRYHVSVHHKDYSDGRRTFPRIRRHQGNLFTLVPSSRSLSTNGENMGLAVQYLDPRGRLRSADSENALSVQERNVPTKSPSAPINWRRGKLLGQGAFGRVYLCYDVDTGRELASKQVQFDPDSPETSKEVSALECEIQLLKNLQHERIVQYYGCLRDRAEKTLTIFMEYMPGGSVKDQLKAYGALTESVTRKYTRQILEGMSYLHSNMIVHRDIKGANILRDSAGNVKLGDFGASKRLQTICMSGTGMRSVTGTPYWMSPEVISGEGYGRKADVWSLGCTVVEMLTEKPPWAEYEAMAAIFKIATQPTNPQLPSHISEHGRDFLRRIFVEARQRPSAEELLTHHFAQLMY
CC(c1cccnc1)N(CCN(C)C)C(=O)Nc1ccc(Cl)c(Cl)c1 (stereo not given) gave a binding response (% of control) of 96%. With CN(c1ccc(C(=O)NCCC2=CCCCC2)cc1)S(C)(=O)=O the binding response (% of control) was 100%. Work on O=C(OCc1ccc([N+](=O)[O-])cc1)C1CC(=O)N(Cc2ccccc2Cl)C1 (stereo not given) yielded a binding response (% of control) of 100%. In the case of CC(=O)Nc1ccc(C(=O)Nc2nc(-c3cc(C)n(Cc4ccccc4)c3C)cs2)cc1, the binding response (% of control) was 131% (active). C=CCSc1nnc(N2C(=O)C(O)=C(C(=O)c3ccco3)C2c2ccc(F)cc2)s1 (stereo not given) gave a binding response (% of control) of 101%. O=c1c(/C=N/O)coc2ccc(Cl)cc12 was tested, and the binding response (% of control) was 48% [inhibitor] (active). COc1cc(NC(=O)c2cccnc2SC)cc(OC)c1 gave a binding response (% of control) of 110%. C=CCN1C(=NC(=O)COc2ccccc2)SC2CS(=O)(=O)CC21 (stereo not given) gave a binding response (% of control) of 102%. CCOC(=O)c1ccccc1NC(=O)c1c(N)n(C)c(=O)[nH]c1=O was tested, and the binding response (% of control) was 103%. CCCC[C@@H]1CN=C(N)N1CCc1cccc(F)c1 was tested, and the binding response (% of control) was 106%. In the case of CC1CCC2(CC1)NC(=O)N(CC(=O)c1ccc3c(c1)OCO3)C2=O (stereo not given), the binding response (% of control) was 99%. CC(C)Nc1nnc(SCC(=O)/C=C2\N(C)c3ccccc3C2(C)C)s1 gave a binding response (% of control) of 101%. Cc1ccc(Nc2nc(CSc3nnc(-c4ccncc4)n3-c3ccccc3C)cs2)cc1 was tested, and the binding response (% of control) was 138% (active). For Cc1ccnc(NS(=O)(=O)c2ccc(NC(=O)c3oc4ccccc4c3C)cc2)n1, the binding response (% of control) was 102%. CS(=O)(=O)N1CCN(CC(=O)NC2CCCC2)CC1 gave a binding response (% of control) of 99%. Work on CCc1ccc(-c2cc(C)no2)cc1S(=O)(=O)NCCc1ccc(S(N)(=O)=O)cc1 yielded a binding response (% of control) of 104%. For CCCc1nnc(SCC(=O)N2C(C)CCCC2C)n1CC (stereo not given), the binding response (% of control) was 145% (active). For CC1(C)OC(=O)N2CCc3ccccc3C21C (stereo not given), the binding response (% of control) was 129% (active). With COC(=O)C1=NN(c2ccccc2)C2C(=O)N(c3ccccc3OC)C(=O)C12 (stereo not given) the binding response (% of control) was 139% (active). Work on c1ccc(-c2nnc(SCc3nc4ccccc4[nH]3)o2)cc1 yielded a binding response (% of control) of 98%. For CCCC(=O)N1c2ccccc2NC2=C(C(=O)CCC2)C1c1ccc(F)cc1 (stereo not given), the binding response (% of control) was 100%. COc1ccccc1CC(=O)Nc1ccc(F)cc1F showed a binding response (% of control) of 106%. With CCC(C)[C@H](NC(=O)N1c2ccccc2NC(=O)[C@@H]1C(C)C)C(=O)N[C@@H](Cc1ccccc1)C(=O)O (stereo not given in full) the binding response (% of control) was 101%. For CC1CCN(C2=NC(=O)/C(=C/c3cn[nH]c3-c3ccccc3)S2)CC1, the binding response (% of control) was 130% (active). In the case of CC(O)c1cccc(NC(=O)Cc2cccc3ccccc23)c1 (stereo not given), the binding response (% of control) was 102%. With O=C1Nc2ccc(Br)cc2/C1=N/N=C/C1=C(N2CCOCC2)C(=C\c2ccccc2)/CC1 the binding response (% of control) was 45% [inhibitor] (active). CN(C(=O)c1cc2c(=O)n3ccccc3nc2s1)C1CCCCC1 showed a binding response (% of control) of 100%. In the case of O=C(O)/C=C\C(=O)Nc1ccc(OCc2ccccc2)cc1, the binding response (% of control) was 130% (active). CCC/C(O)=C1\C(=O)CC(C)(C)CC1=Nc1ccccc1OC showed a binding response (% of control) of 102%. For Cc1cnc(CN(C)C(=O)C2CCC(=O)N(CCc3cccc(F)c3)C2)[nH]1 (stereo not given), the binding response (% of control) was 104%. Work on CC(=O)N1CCN(CC(C)(C)NS(=O)(=O)c2ccc(C)cc2)CC1 yielded a binding response (% of control) of 102%. In the case of Cc1ccc(-c2nc(-c3ccncc3)no2)c(C)c1, the binding response (% of control) was 102%. Nc1ccccc1Sc1ccc(C(F)(F)F)cc1[N+](=O)[O-] showed a binding response (% of control) of 107%. Work on CCOC(=O)Cn1c(O)c(N=NC(=O)CNC(=O)Cc2ccccc2)c2ccccc21 yielded a binding response (% of control) of 99%. For Cc1ccc(NC(=O)CSc2nn3c(=O)c(C)nnc3s2)cc1Cl, the binding response (% of control) was 88%. In the case of O=S(=O)(Nc1ccccc1Br)c1cccs1, the binding response (% of control) was 100%. For COc1cc2c(cc1OC)CN(C(=O)c1ccc(S(=O)(=O)N3CCCCCC3)cc1)CC2, the binding response (% of control) was 132% (active). COC(=O)Cn1cnc2scc(-c3ccc(C)c(C)c3)c2c1=O gave a binding response (% of control) of 105%. In the case of COCCNC(=S)Nc1cc(S(=O)(=O)N2CCOCC2)ccc1N1CCCCC1, the binding response (% of control) was 99%. In the case of O=C(O)CCCN1C(=O)c2ccccc2Sc2ncccc21, the binding response (% of control) was 107%. With COc1ccc(OCCCCN2CCC(C)CC2)cc1 the binding response (% of control) was 108%. With Cc1cccc(Nc2nc(NCCO)nc(N3CCCC3)n2)c1 the binding response (% of control) was 106%. Work on COc1ccc(OCCC(=O)c2ccc(OC)cc2)cc1 yielded a binding response (% of control) of 102%. Work on O=c1c2c(-c3ccccc3)ccnc2[nH]n1-c1ccccc1 yielded a binding response (% of control) of 109%. CN(CC(=O)Nc1ccc(F)cc1)C(=O)c1ccc(-c2ccc(Cl)cc2)o1 was tested, and the binding response (% of control) was 105%. With CCOc1ccc(NC(=O)Nc2cc(C)ccc2OC)cc1 the binding response (% of control) was 71% [inhibitor] (active). In the case of CCOC(=O)C1CN(S(=O)(=O)c2ccc(OC)cc2)c2cc(Cl)ccc2O1 (stereo not given), the binding response (% of control) was 105%. In the case of O=C(Oc1ccc(Br)cc1)c1cccnc1, the binding response (% of control) was 101%. CCN1/C(=C\c2ccc3ccccc3[n+]2CC)Sc2cc(C)ccc21 was tested, and the binding response (% of control) was 70% [inhibitor] (active). Molecule O=C(CSc1nc(-c2ccccc2)cs1)Nc1cccc([N+](=O)[O-])c1 has a binding response (% of control) of 103%. O=C(NCc1ccccc1)c1onc(CSc2ccncc2)c1C(=O)NCc1ccccc1 showed a binding response (% of control) of 106%. In the case of CC1(OC(=O)C2CCCC2)C(=O)C=C2C=C(c3ccc(C#N)cc3)OC=C2C1=O (stereo not given), the binding response (% of control) was 94%. In the case of COc1ccc(C(=O)NC(=S)NNC(=O)c2c(-c3ccccc3)noc2C)cc1, the binding response (% of control) was 134% (active). For CC1(C(=O)O)CCC(C(=O)Nc2ccc(Cl)c(Cl)c2)C1(C)C (stereo not given), the binding response (% of control) was 103%. With COC(=O)c1ccccc1NC(=O)C1(S(=O)(=O)c2ccc(Cl)cc2)CC1 the binding response (% of control) was 102%. With COC(C[C@@H]1O[C@@H]1C(=O)[C@@H](C)OCc1ccccc1)OC the binding response (% of control) was 102%. For CCOC(=O)C1Nc2ccc(C(F)(F)F)cc2C2C=CCC12 (stereo not given), the binding response (% of control) was 99%. For N=C1/C(=C/c2cccn2-c2cccc([N+](=O)[O-])c2)C(=O)N=C2SC=CN12, the binding response (% of control) was 135% (active). Cc1ccccc1NC(=O)N1CCCC1C(=O)NCc1ccccc1 (stereo not given) showed a binding response (% of control) of 114%. O=C(NCc1ccccc1Cl)NC(=O)c1csc([N+](=O)[O-])c1 was tested, and the binding response (% of control) was 0% [inhibitor] (active).
